Hits are enriched below; roughly 3.1% of the tested compounds scored in any of these assays.
Nrf2 block: blocks Nrf2 signaling; A549 ARE-Fluc reporter, luciferase luminescence, 18-24 h; AID 504444; 360,000 tested, 2.1% active; Potency, µM (series often up to 46 µM), for inactives: at the highest dose activity change, negative = inhibition, hits mostly inhibitors; also: % is scaled to controls: 0 for no effect and ±100 for the full control effect; nearly all actives have a fitted effect of over 60% in size
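Nrf2 function is reported as luminescence of an ARE-controlled luciferase in A549 cells. Compounds were tested at several concentrations, and a CellTiter-Fluor read on the same wells flagged cytotoxicity.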
TrxR1 substrate: is turned over as a substrate by rat TrxR1. O89049. purified TrxR1 substrate turnover, NADPH consumption readout. Potency, µM (top dose mostly 114 µM), without a hit: at the top dose activity change, negative = substrate turnover. 390,000 tested, 0.01% active. AID 588456; also: % is scaled to controls: 0 for no effect and ±100 for the full control effect; nearly all actives have a fitted effect of over 50% in size
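Rat TrxR1, dispensed at 90 nM, was prereduced with 400 uM NADPH (final) for 5 min at ~22 deg C, then incubated with compound 15 min before 400 uM selenite. A first-read NADPH fluorescence drop versus no-compound background flagged substrates.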
Mito fusion yeast: blocks mitochondrial division or promotes mitochondrial fusion. Potency, µM (doses to about 46.1 µM), for inactives: at the top dose growth rescue (activation), most hits filed as activators. S. cerevisiae fusion-defective mutant growth rescue, CellTiterGlo 48 h. 320,000 tested, 0.23% active; also: % of control where 0% means no effect; nearly all actives have a fitted effect of over 45% in size
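Read-out: ATP-based luminescence (CellTiterGlo, 10 min ambient) reporting growth of fusion-defective ts yeast after 48 hours at 37C on glycerol/ethanol YPEG medium in the presence of compound.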
mIDH1 inhibitor: blocks human mutant IDH1 R132H enzyme | O75874 | IDH1-R132H enzyme, NADPH consumption, diaphorase/resazurin fluorescence | Potency, µM (doses to about 76.6 µM), for the others: top-dose activity change, negative = inhibition, usual class: inhibitors | 390,000 tested, 0.093% active | AID 602179; also: % is scaled to controls: 0 for no effect and ±100 for the full control effect; nearly all actives have a fitted effect of over 65% in size
Target sequence (O75874 whole entry R132H, stated change not applied): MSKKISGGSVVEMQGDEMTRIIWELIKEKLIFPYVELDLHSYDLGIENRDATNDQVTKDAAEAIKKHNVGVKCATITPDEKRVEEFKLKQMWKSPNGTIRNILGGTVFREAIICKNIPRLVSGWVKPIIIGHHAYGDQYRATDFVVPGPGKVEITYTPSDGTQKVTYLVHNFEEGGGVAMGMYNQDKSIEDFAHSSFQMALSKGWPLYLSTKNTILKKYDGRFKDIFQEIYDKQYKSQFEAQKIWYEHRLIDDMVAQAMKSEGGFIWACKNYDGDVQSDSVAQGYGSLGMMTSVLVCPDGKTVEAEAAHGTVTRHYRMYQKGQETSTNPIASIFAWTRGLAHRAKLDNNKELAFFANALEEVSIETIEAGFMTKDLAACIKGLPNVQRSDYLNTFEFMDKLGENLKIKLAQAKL
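IDH1-R132H (0.5 ug/mL dispensed) in pH 7.5 Tris buffer was preincubated 30 min with compound, then given a substrate mix of 0.016 mM NADPH and 2 mM alpha-KG for 80 min at room temperature; remaining NADPH was read by diaphorase/resazurin fluorescence.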
A549 viability: A549 cytotoxicity, counter-screen for Nrf2 inhibitors | A549 ARE-Fluc cells, CellTiter-Fluor viability, 18-24 h | Potency, µM (titrated, usually from 46 µM), for the others: at the top dose activity change, negative = cytotoxicity, most hits filed as inhibitors | 390,000 tested, 0.16% active | AID 504648; also: % is scaled to controls: 0 for no effect and ±100 for the full control effect
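Cytotoxicity counterscreen: CellTiter-Fluor fluorescence was measured in A549 ARE_Fluc cells after 18-24 h of compound exposure in a concentration series. The subsequent BugLite luminescent read reports ARE-luciferase activity.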
TrxR1 inh: inhibitors of rat thioredoxin reductase 1; Potency, µM (highest dose often 114 µM), for the others: at the top dose activity change, negative = inhibition, usual class: inhibitors; O89049; 390,000 tested, 1% active; recombinant rTrxR1, NADPH fluorescence consumption, selenite substrate; also: % is scaled to controls: 0 for no effect and ±100 for the full control effect; nearly all actives have a fitted effect of over 65% in size
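Rat TrxR1 (90 nM in the dispensed reagent) was pre-reduced with 400 uM NADPH for 5 min at room temperature, then incubated with compound for 15 min. After 400 uM selenite was added, NADPH fluorescence (Ex 340/Em 450 nm) was followed for 8 min.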
Numbers without * were called inactive; u = inconclusive; x = not tested or not shown; [ ] = another dose, or the depositor's remark. Calls follow the shape of the dose curve; as a rule, active = well fitted curve in the direction sought with a large enough effect; inconclusive = small, poorly fitted or top-dose-only effect, or another doubt; inactive = no such curve, though single readings can be large; an effect the other way counts as inactive or inconclusive. Potency is read from the fitted curve at half-maximal effect.

SMILES | Nrf2 block | TrxR1 substrate | Mito fusion yeast | mIDH1 inhibitor | A549 viability | TrxR1 inh
O=C(O)c1ccc(N/N=C/C(Br)=C/c2ccccc2)cc1 | u | -15.1% | -3.4% | 3.6% | u | 31.6µM*
COc1ccc(-c2noc(-c3ccc(N4CCOCC4)c([N+](=O)[O-])c3)n2)cc1OC | -6.1% | 6.4% | x | 19.6% | -3.7% | -17.2%
Cc1nc2cc(NC(=O)c3ccc([N+](=O)[O-])s3)ccc2s1 | 6.51µM* | -0.3% | -2.3% | 6.7% | -12.3% | -3.1%
COCCn1c(-c2ccc(Br)cc2)csc1=Nc1cccnc1 | 18.4µM* | 10.5%[57.1 µM] | -14.8% | 14.3% | -15.0% | 24.7%[57.1 µM]
COc1ccc(C=C2SC(=S)NC2=O)c(OC)c1OC | u | 9.3%[57.1 µM] | x | -2.9% | 14.6µM* | -9.2%[11.4 µM]
COc1ccc(-n2c(=S)[nH]c3cc(C(=O)NCc4ccc(F)cc4)ccc3c2=O)c(OC)c1 | 16.4µM* | 7.6%[57.1 µM] | -1.4% | 1.7% | 0.6% | -0.1%[57.1 µM]
CC(C)C1C(=O)Nc2ccc(S(=O)(=O)NCCc3ccc(Cl)cc3)cc21 (centres undefined) | u | -6.9% | x | -2.7% | -0.1% | 13.0%
Cc1cc(C(=O)NC2CCCc3c2cnn3-c2ccc(C)c(C)c2)no1 (centres undefined) | 10.3µM* | -4.9% | 8.9% | -6.7% | -18.9% | -11.1%
COc1ccc(C(=O)NCc2ccc3c(c2)CCN3C(=O)c2ccc(Cl)cc2)c(OC)c1 | x | 1.1%[57.1 µM] | x | -6.1% | -26.7% | 10.7%[57.1 µM]
Cc1cc(C(=O)CSc2nnc(-c3cccs3)n2Cc2ccccc2)c(C)n1C | 6.2% | 3.5% | 5.7% | -6.6% | -7.9% | 1.7%
COc1ccc(Nc2nc(-c3ccccc3)c3ccccc3n2)cc1 | -3.5% | -3.3% | 25.1µM* | 4.8% | 3.4% | -7.7%
CCc1ccccc1NNC(=O)c1sccc1Cl | 2.3% | 4.6% | x | x | 2.8% | -15.1%
O=C1CC(c2ccc(O)c(O)c2)Oc2cc(O)cc(O)c21 (centres undefined) | 25.6% | -3.9% | 8.9% | -15.7% | -0.8% | -21.6%
COc1ccc(Cn2c(C3CCCCC3)nc3c(c(=O)c4ccccc4n3C)c2=O)cc1 | 0.0% | 2.9% | -0.1% | u | -6.9% | 29.1%
NC(=O)CC(NC(=O)Cc1ccc(Br)cc1)c1ccc(NC2CCCCCC2)c([N+](=O)[O-])c1 (centres undefined) | 23.1µM* | -6.2% | 1.6% | -10.9% | u | 2.0%
Cc1ccc2onc(CC(=O)Nc3cc(F)ccc3F)c2c1 | -8.8% | -1.8% | x | x | -3.8% | -6.0%
COc1ccc(C(=O)Nc2nnc(-c3ccc(F)cc3)s2)c(OC)c1 | 16.4µM* | 6.8% | -1.7% | -2.5% | -1.3% | 25.7%
CCN(CC)c1ccc2cc(NC(=O)CCC(=O)O)c(=O)oc2c1 | 11.6µM* | 61.4% | -1.3% | 8.8% | u | 3.7%
O=[N+]([O-])c1cc(Br)cc(C=Nc2ccc3c(c2)OCO3)c1O | 15.2% | -14.0% | 7.8% | -0.1% | -16.3% | 44.7µM*
CC[N+](C)(C)c1ccc(/C=C/c2ccnc3ccccc23)cc1 | x | -2.7% | x | x | x | -3.3%
COC(=O)c1ccccc1NC(=O)C1CCCN(c2nnc(C)c3c(C)n(-c4ccccc4)nc23)C1 (centres undefined) | u | 1.8% | x | 13.5% | 0.3% | 16.3%
COc1ccc(Br)c2c1-c1nc(NC(=O)c3cccc(C)c3)sc1C2 | -7.1% | -4.6% | x | -4.7% | -2.8% | u
COc1cc(/C=C2\N=C(C)OC2=O)cc(OC)c1OC | 0.9% | 5.1% | 3.0% | 3.0% | -4.5% | 44.7µM*
S=c1[nH]nc(-c2ccccc2)n1/N=C/C=C/c1ccco1 | -7.4% | -13.0% | 1.1% | 2.0% | -1.5% | -34.2%
Cc1ccccc1C(=O)Oc1cc(-c2ccc3c(c2)OCO3)cc(=O)c2c(C)oc(C)c12 | 2.6% | 1.1% | x | 19.1% | -11.5% | u
CCc1ccc(-n2c(N3CCN(c4ccc(F)cc4)CC3)nc3ccccc3c2=O)cc1 | -24.4% | 21.9% | x | -13.9% | -2.3% | 38.1%

Screening results (PubChem BioAssay)
